Assay outcomes from PubChem.
PAFAH1B2 FP inh = PAFAH1B2 (human) inhibition; P68402; recombinant PAFAH1B2, FP-rhodamine activity probe, fluorescence polarization; inhibition, % at 3.39 µM; 1.2% of 340,000 active; AID 492953;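 active = inhibition above the mean of all tested compounds plus 3 SD, cut at about 24% in these data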
Target sequence (P68402 whole entry, looked up): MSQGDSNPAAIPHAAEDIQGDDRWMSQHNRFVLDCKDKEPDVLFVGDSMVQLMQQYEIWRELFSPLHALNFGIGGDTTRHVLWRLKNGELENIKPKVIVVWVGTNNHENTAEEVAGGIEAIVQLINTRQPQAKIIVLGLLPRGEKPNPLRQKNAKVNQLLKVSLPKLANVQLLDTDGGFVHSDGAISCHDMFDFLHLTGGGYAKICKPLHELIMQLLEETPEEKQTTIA
DAGLB inhibitor = diacylglycerol lipase beta (human) inhibition. Q8NCG7. HEK293T DAGLB membrane lysate, EnzChek fluorogenic substrate. inhibition, % at 5.17 µM. 0.059% of 340,000 active; in the data active = inhibition above about 34%
PAFAH2 FP inh = PAFAH2 (human) inhibition | inhibition, % at 3.39 µM | recombinant PAFAH2, FP-rhodamine activity probe, fluorescence polarization | 0.99% of 340,000 active | AID 492956 | Q99487;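 active = inhibition above the mean over all tested compounds plus 3 SD, cut at about 30% in these data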;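 note: inhibitors block probe labeling of enzyme so polarization drops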
pPAFAH FP inh = pPAFAH (human) enzyme inhibition | recombinant pPAFAH, FP-rhodamine probe fluorescence polarization | inhibition, % at 3.39 µM | 1.5% of 330,000 active | AID 463082;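 active = inhibition above the mean inhibition across the screen plus 3 SD, cut at about 25% in these data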;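 note: inhibitors block binding of the rhodamine activity-based probe so polarization drops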
PAFAH1B3 FP inh = PAFAH1B3 (human) inhibition. Q15102. recombinant PAFAH1B3, FP-rhodamine probe, fluorescence polarization. inhibition, % at 3.39 µM. 0.28% of 340,000 active. AID 492972;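 active = inhibition above the screen-wide average of all tested compounds plus 3 SD, cut at about 25% in these data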
Target sequence (Q15102 whole entry, looked up): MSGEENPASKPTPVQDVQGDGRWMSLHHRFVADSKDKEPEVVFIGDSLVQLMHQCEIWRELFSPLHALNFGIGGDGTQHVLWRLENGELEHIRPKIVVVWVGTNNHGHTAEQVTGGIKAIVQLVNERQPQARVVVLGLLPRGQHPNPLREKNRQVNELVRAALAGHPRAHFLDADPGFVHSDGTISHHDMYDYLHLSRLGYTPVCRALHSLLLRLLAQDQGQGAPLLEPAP
ATG4B inhibitor = blocks human ATG4B protease cleavage of LC3 substrate; ATG4B cleavage of LC3-PLA2, NBD-HPC fluorescence, 1 h; 0.51% of 340,000 active; AID 504462; inhibition, % at 8.33 µM; Q9Y4P1; in the data active = inhibition above about 40%
PAFAH1B3 confirm = PAFAH1B3 (human) inhibition, confirmed. 30% of 390 active. inhibition, % at 3.39 µM. recombinant PAFAH1B3, FP-Rh activity-based probe, fluorescence polarization. shares compounds with PAFAH1B3 FP inh;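 active = average inhibition over triplicate runs above the hit cutoff set in the earlier primary screen, cut at about 25% in these data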
Of the large screens only hits and unclear results are named; the others gave an inactive call (follow-up assays come after a bar, where shown); ! = not confirmed by another sample. This is a sample that favours compounds with a hit; in the whole collection about 3% have one here.

CC(C)(C)c1cc[n+](C2=C([O-])c3ccccc3C(=O)/C2=N\S(=O)(=O)c2cccs2)cc1	none (no result: PAFAH1B2 FP inh, DAGLB inhibitor, PAFAH2 FP inh, PAFAH1B3 FP inh)
CN1CCN(C(=O)/C(=C/c2ccc([N+](=O)[O-])cc2)NC(=O)c2ccccc2)CC1	none
O=C(Nc1ccc(N2CCN(C(=O)c3ccccc3F)CC2)cc1)c1cncc(Br)c1	none
CCCOc1cc2c(C#N)c(N3CCCC3)nc(N)c2c(N)n1	PAFAH1B3 FP inh 28 | PAFAH1B3 confirm inactive
O=c1[nH]c(Nc2ccccc2)cc2cc(Br)ccc12	PAFAH1B3 FP inh 61 | PAFAH1B3 confirm inactive
COc1cc(OC)c(NC2=CC(=O)C(=O)c3ccccc32)cc1Cl	PAFAH1B3 FP inh 42 | PAFAH1B3 confirm 33
Oc1ccc2ccccc2c1N=Nc1ccccc1F	none
CCOC(=O)c1sc2nc3c(SCC(=O)O)cc(C(=O)c4ccccc4O)cn3c(=O)c2c1C	none
CC(=O)c1ccc(NC2=C(N3CCOCC3)C(=O)c3ccccc3C2=O)cc1	PAFAH1B3 FP inh 31 | PAFAH1B3 confirm inactive
O=C(O)c1ccc(NC2=C(N3CCOCC3)C(=O)c3ccccc3C2=O)cc1	PAFAH1B3 FP inh 27 | PAFAH1B3 confirm inactive
Cc1ccccc1-c1cc2c(nn1)-c1ccccc1C2=O	PAFAH1B3 FP inh 34 | PAFAH1B3 confirm inactive
O=S(=O)(Nc1ccccc1N1CCCCC1)c1ccc(F)cc1F	none
COc1cc(NC(=O)c2cc(-c3ccccc3)nc3c2cnn3C(C)C)cc(OC)c1OC	PAFAH1B3 FP inh 26 | PAFAH1B3 confirm inactive
COc1ccc(C(=O)C[n+]2ccccc2/C=N/O)cc1	PAFAH1B3 FP inh 26 | PAFAH1B3 confirm inactive
O=c1oc(-c2ccc(O)c(O)c2)cc2cc(O)cc(O)c12	PAFAH1B3 FP inh 28 | PAFAH1B3 confirm 28
COc1ccccc1CNC(=O)c1ccc(OC(F)F)c(OC)c1	none
CC(C)n1nc(C(=O)Nc2nc3ccc(S(C)(=O)=O)cc3s2)c2ccccc2c1=O	none
N#C/C(=C\c1coc2ccccc2c1=O)C(N)=S	none
Cn1c2c(c3ccccc31)CCSC2=O	PAFAH1B3 FP inh 26 | PAFAH1B3 confirm inactive
COc1cc2c(C#N)c(N3CCCC3)nc(N)c2c(N)n1	PAFAH1B3 FP inh 43! | PAFAH1B3 confirm inactive
Cc1ccc(S(=O)(=O)NC(=O)Nc2ccc(C)cc2C)cc1	PAFAH1B3 FP inh 28 (no result: pPAFAH FP inh) | PAFAH1B3 confirm inactive
C/C(=N\NC(=S)Nc1ccc(F)cc1)C1CC1	PAFAH1B3 FP inh 26 | PAFAH1B3 confirm inactive
CC(=O)Oc1ccc(-c2ccc(C(=O)OCC(=O)N(C)CC(=O)Nc3ccccc3Cl)cc2)cc1	none
COc1cccc(CC(=O)OCC(=O)NC2(C#N)CCCC2)c1	none
CCc1nc2ccc(C(=O)N3CCN(CC)CC3)cc2nc1CC	PAFAH1B3 FP inh 28 | PAFAH1B3 confirm inactive
COc1ccc(-c2nnc(SCc3ccccc3F)o2)cc1OC	none
COC(C(=O)Nc1ccnn1C1CCN(Cc2nccs2)CC1)c1ccccc1 (stereo not drawn)	none
O=C(O)CCc1c(C(=O)O)[nH]c2ccccc12	none
Cc1ccc2oc(C(=O)N3CCN(Cc4nccn4C)CC3)c(C)c2c1	none
C[C@@H]1C=C(C(=O)NCc2nc3ccccc3[nH]2)O[C@H](OCCCCO)C1	PAFAH1B3 FP inh active | PAFAH1B3 confirm inactive
CC(C)(C)N1C(=O)c2ccc(C(=O)O)cc2C1=O	none
Cc1ccc(C2=NOC(=O)/C2=C\C=C\c2ccccc2)cc1	PAFAH1B3 FP inh 36 (no result: pPAFAH FP inh) | PAFAH1B3 confirm 29
O=C(CCc1nc2ccccc2c(=O)[nH]1)Nc1nnc(SCc2ccc(Cl)cc2)s1	none
COc1ccc(S(=O)(=O)Nc2cc(SCC(=O)O)c(O)c3ccccc23)cc1	PAFAH1B3 FP inh 44 | PAFAH1B3 confirm inactive
O=C1c2ccccc2C(=O)c2c1ccc(O)c2O	PAFAH1B3 FP inh 30 (no result: pPAFAH FP inh) | PAFAH1B3 confirm inactive
CCc1cc(C(=O)OCC(=O)NCCc2ccccc2)sc1C	none (no result: PAFAH1B2 FP inh, PAFAH2 FP inh, pPAFAH FP inh, PAFAH1B3 FP inh, ATG4B inhibitor)
Cc1ccccc1N1CCN(CCN2C(=O)CC(=C3c4ccccc4-c4ccccc43)C2=O)CC1	none
Cc1ccc(NC2=CC(=O)C(=O)c3ccccc32)cc1	PAFAH1B3 FP inh 25 | PAFAH1B3 confirm inactive
